# Assay results from PubChem BioAssay (NCATS).
# Records with an inconclusive call do not appear. Active and inactive are the calls of the source. Calls follow the shape of the dose curve; as a rule, active = well fitted inhibition curve with a large enough effect; inconclusive = small, poorly fitted or top-dose-only effect, or effect the other way; inactive = flat fitted curve, though single readings scatter.
# Biological target: ATP-dependent 6-phosphofructokinase (Trypanosoma brucei brucei) (UniProt O15648)
# Experiment: qHTS Assay to Find Inhibitors of T. brucei phosphofructokinase: hit validation (AID 492961);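 also: luminescence reports ADP formed as PFK phosphorylates fructose-6-phosphate with ATP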
# Conditions: T. brucei PFK, ADP-Glo luminescence; series mostly up to 51.4 µM
# In short: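 Reaction: 0.1 M triethanolamine pH 8.0, 5 mM MgCl2, F6P 0.5 mM, ATP 0.1 mM, PFK 1.25 nM, 45 min RT. Read-out: ADP-Glo luminescence. Analysis: concentration-response fits, classed by r2 and efficacy.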
# ATP-dependent 6-phosphofructokinase (Trypanosoma brucei brucei), sequence (O15648 whole entry, looked up): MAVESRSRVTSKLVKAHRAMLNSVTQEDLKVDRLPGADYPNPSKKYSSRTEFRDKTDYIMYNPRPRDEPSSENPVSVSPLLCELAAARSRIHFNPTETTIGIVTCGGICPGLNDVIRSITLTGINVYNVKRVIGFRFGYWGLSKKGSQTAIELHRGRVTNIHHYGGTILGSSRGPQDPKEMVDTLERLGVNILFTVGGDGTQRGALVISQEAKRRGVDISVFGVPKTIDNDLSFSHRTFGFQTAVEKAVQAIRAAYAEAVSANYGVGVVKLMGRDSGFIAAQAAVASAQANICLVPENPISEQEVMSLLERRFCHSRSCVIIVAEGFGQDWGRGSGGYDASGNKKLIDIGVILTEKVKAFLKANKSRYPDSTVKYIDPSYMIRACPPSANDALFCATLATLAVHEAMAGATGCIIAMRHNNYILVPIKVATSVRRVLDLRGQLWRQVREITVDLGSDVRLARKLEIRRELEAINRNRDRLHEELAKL
row,SMILES,outcome
1,O=C1CN=C(c2ccccc2)c2cc([N+](=O)[O-])ccc2N1,inactive
2,Clc1ccc2c(c1)C(c1ccccc1)=NCc1nncn1-2,inactive
3,NC(=O)CC[C@@H]1NC(=O)[C@H](Cc2ccccc2)NC(=O)[C@H](Cc2ccc(O)cc2)NC(=O)[C@@H](N)CSSC[C@@H](C(=O)N2CCC[C@H]2C(=O)N[C@@H](CCCN=C(N)N)C(=O)NCC(N)=O)NC(=O)[C@H](CC(N)=O)NC1=O,inactive
4,NNc1ccccc1,inactive
5,CC(C)NC(C)C,inactive
6,O=C1c2ccccc2C(=O)c2ccccc21,inactive
7,O=C(Nc1ccc(Br)cc1)c1cc(Br)cc(Br)c1O,inactive
8,COP(=S)(OC)Oc1ccc(SC)c(C)c1,inactive
9,Clc1cccc(SC2CCNCC2)n1,inactive
10,CN1C(=O)C(O)N=C(c2ccccc2)c2cc(Cl)ccc21 (stereo not given),inactive
11,CCCC(C)(COC(N)=O)COC(N)=O,inactive
12,CC(C)=CC1C(C(=O)OCN2C(=O)C3=C(CCCC3)C2=O)C1(C)C (stereo not given),inactive
13,CCOP(=S)(OCC)Oc1ccc2c(C)c(Cl)c(=O)oc2c1,inactive
14,O=C1Nc2ccc(Cl)cc2C(c2ccccc2Cl)=NC1O (stereo not given),inactive
15,Oc1ccc(Cl)cc1,inactive
16,O=C(N/N=C/c1ccc([N+](=O)[O-])o1)c1cc([N+](=O)[O-])cc([N+](=O)[O-])c1O,inactive
17,CCCCCCC(=O)CCCCCC/C=C/C[C@@H](O)[C@H](O)[C@@](N)(CO)C(=O)O,inactive
18,CCC(C)(C)c1ccc(O)cc1,inactive

row,SMILES,outcome
1,COC1CC(=C(c2cccs2)c2cccs2)C[N+](C)(C)C1 (stereo not given),inactive
2,CCCCCCCCCC(=O)O[C@H]1CC[C@H]2[C@@H]3CCC4=CC(=O)CC[C@@H]4[C@H]3CC[C@]12C,inactive
3,Cc1nnc2n1-c1ccc(Cl)cc1C(c1ccccc1Cl)=NC2,inactive
4,O=C1c2ccccc2C(=O)C1C(=O)C(c1ccccc1)c1ccccc1,inactive
5,CNC(C)(C)Cc1ccccc1,inactive
6,Nc1ccc([As](=O)(O)O)cc1,inactive
7,COc1cccc([C@@]2(O)CCCC[C@@H]2CN(C)C)c1,inactive
8,C[C@](O)(CS(=O)(=O)c1ccc(F)cc1)C(=O)Nc1ccc(C#N)c(C(F)(F)F)c1,inactive
9,NC(=O)CS(=O)C(c1ccccc1)c1ccccc1 (stereo not given),inactive
10,C=CCN1C[C@H](C)N([C@H](c2ccc(C(=O)N(CC)CC)cc2)c2cccc(OC)c2)C[C@H]1C,inactive
11,O=c1oc2ccccc2c(O)c1Cc1c(O)c2ccccc2oc1=O,inactive
12,COC(=O)C(c1ccccc1)C1CCCCN1 (stereo not given),inactive
13,C[C@]12CC[C@@H]3c4ccc(OC(=O)N(CCCl)CCCl)cc4CC[C@H]3[C@@H]1CC[C@@H]2O,inactive
14,Nc1ccccc1C(=O)O,inactive
15,CN1CCC(O)(c2ccc(F)cc2)C(C(=O)c2ccc(F)cc2)C1 (stereo not given),inactive
16,CN1C[C@H](C(=O)N[C@]2(C)O[C@@]3(O)[C@@H]4CCCN4C(=O)[C@H](Cc4ccccc4)N3C2=O)C=C2c3cccc4[nH]cc(c34)C[C@H]21,inactive
17,CN1C(=O)NC(=O)C(C)(C2=CCCCC2)C1=O (stereo not given),inactive
